Screening data as filed in PubChem.
FBW7 act – human FBW7 E3 ligase activation, primary screen. Q969H0. actives 0.13% (n = 650,000). AID 1259310. AlphaScreen FBW7–phospho-cyclin E peptide binding, activator screen. normalized activity (activation), % at 26.1 µM; in the data active = normalized activity above about 1.9%;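 note: purified mutant Fbw7 with reduced substrate affinity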
MITF primary – human MITF inhibition, primary screen | inhibition, % at 2.6 µM | actives 0.91% (n = 650,000) | AID 1259374 | AlphaScreen MITF homodimerization, bead proximity signal; in the data active = inhibition above about 50%
Target sequence (O75030 whole entry, looked up): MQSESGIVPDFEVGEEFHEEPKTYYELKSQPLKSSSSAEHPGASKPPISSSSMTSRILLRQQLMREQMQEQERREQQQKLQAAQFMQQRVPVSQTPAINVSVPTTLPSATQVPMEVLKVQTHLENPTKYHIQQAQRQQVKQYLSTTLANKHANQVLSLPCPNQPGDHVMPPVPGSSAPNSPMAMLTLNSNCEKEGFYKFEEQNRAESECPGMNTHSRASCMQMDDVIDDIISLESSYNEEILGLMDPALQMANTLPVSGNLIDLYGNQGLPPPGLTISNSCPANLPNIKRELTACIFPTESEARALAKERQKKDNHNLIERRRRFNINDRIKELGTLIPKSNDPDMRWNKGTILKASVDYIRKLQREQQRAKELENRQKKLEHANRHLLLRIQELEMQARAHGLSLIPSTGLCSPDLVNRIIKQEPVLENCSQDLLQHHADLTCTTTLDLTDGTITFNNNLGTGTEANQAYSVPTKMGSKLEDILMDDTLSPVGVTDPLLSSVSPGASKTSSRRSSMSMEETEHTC
GPR151 ag – activates the human receptor GPR151 | Q8TDV0 | PathHunter beta-arrestin GPR151 cells, luminescence | activation, % at 11.2 µM | actives 1% (n = 650,000) | AID 1508602; in the data active = activation above about 4.9%
TEAD-YAP inh – TEAD-YAP interaction inhibition | HEK-TIYL cells, TEAD-Gal4/YAP UAS-luciferase luminescence | inhibition, % at 9.12 µM | actives 1.4% (n = 640,000) | AID 1259422; in the data active = inhibition above about 32%
MITF inh conf – confirmation of human MITF inhibitors; actives 16% (n = 4,700); inhibition, % at 2.6 µM; shares compounds with MITF primary; AlphaScreen MITF homodimerization, biotin/His-MITF beads;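 active = inhibition above a cutoff derived from the DMSO control wells, cut at about 28% in these data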;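 note: inhibitors lower the bead chemiluminescence by keeping MITF from dimerizing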
AS interf DR – counter-screen: compounds optically interfering with AlphaScreen; AID 1259373; shares compounds with MITF primary; AlphaScreen optical interference counterscreen, cell-free; actives 6% (n = 480); IC50, µM; call rule not given here
AS interf ctr – AlphaScreen optical interference, counter-screen; shares compounds with MITF primary; LysRS AlphaScreen counterscreen, signal interference, triplicate; inhibition, % at 2.6 µM; actives 7.6% (n = 4,700);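 active = inhibition above a cutoff derived from the DMSO control wells, cut at about 30% in these data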
Hits are given with their value. Hits are enriched below; roughly 3.5% of the tested compounds scored in any of these assays.

What do the screens show for `CC(C)n1cnc2c(Nc3ccccc3)nc(Nc3cnccn3)nc21`?
FBW7 act: inactive; MITF primary: inactive; GPR151 ag: inactive; TEAD-YAP inh: inactive

What do the screens show for `O=C(Cc1cn(-c2ccc(Oc3ccccc3)nn2)c2ccccc12)NCCOc1ccccc1`?
FBW7 act: inactive; MITF primary: inactive; GPR151 ag: inactive; TEAD-YAP inh: inactive

How did CCOC(=O)N1CCc2c(sc(NC(=O)C(C)(C)C)c2C(N)=O)C1 do in these assays?
FBW7 act: inactive; MITF primary: inactive; GPR151 ag: inactive; TEAD-YAP inh: inactive

What do the screens show for `COCc1ccc(O)c2ncccc12`?
FBW7 act: inactive; MITF primary: 91; GPR151 ag: inactive; TEAD-YAP inh: 91; MITF inh conf: 109; AS interf ctr: 101

How did O=C(c1ccccc1F)N1CCN(Cc2ccc3c(c2)OCO3)CC1 do in these assays?
FBW7 act: inactive; MITF primary: 51.3; GPR151 ag: inactive; TEAD-YAP inh: inactive; MITF inh conf: inactive; AS interf ctr: inactive

Results for Cc1ccc(C(C)C)cc1OCCOCCN1CCCC1 ?
FBW7 act: inactive; MITF primary: 54; GPR151 ag: inactive; TEAD-YAP inh: inactive; MITF inh conf: inactive; AS interf ctr: inactive

How did CC(NC(=O)Cn1c2ccccc2c(=O)c2ccccc21)c1ccccc1 (configuration not stated) do in these assays?
FBW7 act: inactive; MITF primary: inactive; GPR151 ag: inactive; TEAD-YAP inh: inactive

What do the screens show for `O=C(NC1CCN(S(=O)(=O)c2ccccc2C(F)(F)F)CC1)c1ccco1`?
FBW7 act: inactive; MITF primary: 77; GPR151 ag: inactive; TEAD-YAP inh: inactive; MITF inh conf: inactive; AS interf ctr: inactive

How did CCN(C(=O)c1cnc2n(c1=O)CCS2)c1ccccc1 do in these assays?
FBW7 act: inactive; MITF primary: 51; GPR151 ag: inactive; TEAD-YAP inh: inactive; MITF inh conf: inactive; AS interf ctr: inactive

What do the screens show for `O=C(Nc1ccc(Cl)c(-c2nc3ccccc3o2)c1)c1ccccc1F`?
FBW7 act: inactive; MITF primary: inactive; GPR151 ag: inactive; TEAD-YAP inh: inactive

Results for CC(C)c1ccc(NC(=O)CSc2nc3ccccc3n2S(=O)(=O)c2cccs2)cc1 ?
FBW7 act: inactive; MITF primary: inactive; GPR151 ag: inactive; TEAD-YAP inh: inactive

Results for COc1ccc(C(=O)N/N=C/c2ccc(O)c(O)c2)cc1Br ?
FBW7 act: inactive; MITF primary: inactive; GPR151 ag: inactive; TEAD-YAP inh: inactive

What do the screens show for `CC(C)n1c(NCCN2CCOCC2)nc2c(NCCN3CCOCC3)ncnc21`?
FBW7 act: inactive; MITF primary: 66.8; GPR151 ag: inactive; TEAD-YAP inh: inactive; MITF inh conf: inactive; AS interf ctr: inactive

How did CN(CCc1ccccn1)Cc1cccc(Cl)c1 do in these assays?
FBW7 act: inactive; MITF primary: 51; GPR151 ag: inactive; TEAD-YAP inh: inactive; MITF inh conf: inactive; AS interf ctr: inactive

What do the screens show for `CC1C=CCC2C(=O)N(c3ccc([N+](=O)[O-])cc3)C(=O)C12` (configuration not stated)?
FBW7 act: inactive; MITF primary: inactive; GPR151 ag: inactive; TEAD-YAP inh: inactive

What do the screens show for `C/C=C/c1ccc(OCCCNC(C)CC)c(OC)c1` (configuration not stated)?
FBW7 act: inactive; MITF primary: 83; GPR151 ag: inactive; TEAD-YAP inh: inactive; MITF inh conf: inactive; AS interf ctr: inactive

What do the screens show for `O=[N+]([O-])c1ccc(Nc2nc(-c3ccncc3)cs2)cc1`?
FBW7 act: inactive; MITF primary: 51; GPR151 ag: inactive; TEAD-YAP inh: inactive; MITF inh conf: inactive; AS interf ctr: inactive

Results for CC1CCC(N2CCN(Cc3cccc(Cl)c3)CC2)CC1 (configuration not stated) ?
FBW7 act: inactive; MITF primary: 63.5; GPR151 ag: inactive; TEAD-YAP inh: inactive; MITF inh conf: inactive; AS interf ctr: inactive

What do the screens show for `CN(C)c1ccc(N=Cc2ccccc2)cc1`?
FBW7 act: inactive; MITF primary: inactive; GPR151 ag: inactive; TEAD-YAP inh: inactive

Results for C/C(=N\OCC(O)CN1CCOCC1)C1COc2ccccc2O1 (configuration not stated) ?
FBW7 act: inactive; MITF primary: 51; GPR151 ag: inactive; TEAD-YAP inh: inactive; MITF inh conf: inactive; AS interf ctr: inactive

Results for CCCCNC(=O)CCNC(=O)Cn1cnc2sc3c(c2c1=O)CCCC3 ?
FBW7 act: inactive; MITF primary: inactive; GPR151 ag: inactive; TEAD-YAP inh: inactive

Results for COc1cccc(CNC(=O)Cn2ncn3c(cc4sc(C)cc43)c2=O)c1 ?
FBW7 act: inactive; MITF primary: inactive; GPR151 ag: inactive; TEAD-YAP inh: inactive

How did COc1ccc(CN2CCN(Cc3ccccn3)CC2)cc1Br do in these assays?
FBW7 act: inactive; MITF primary: 68; GPR151 ag: inactive; TEAD-YAP inh: inactive; MITF inh conf: inactive; AS interf ctr: inactive

How did CC(C)CCN1C(=O)CCc2cc(NC(=O)NCc3ccc(F)cc3)ccc21 do in these assays?
FBW7 act: inactive; MITF primary: inactive; GPR151 ag: inactive; TEAD-YAP inh: inactive

What do the screens show for `CC(=O)Nc1ccc(N2CCN(C(=O)c3ccccc3)CC2)cc1`?
FBW7 act: inactive; MITF primary: 53; GPR151 ag: inactive; TEAD-YAP inh: inactive; MITF inh conf: inactive; AS interf ctr: inactive

What do the screens show for `O=C(CCCC(=O)N/N=C/c1ccccc1O)N/N=C/c1ccccc1O`?
FBW7 act: inactive; MITF primary: inactive; GPR151 ag: inactive; TEAD-YAP inh: inactive

What do the screens show for `Cc1csc(-c2cc3ccccc3oc2=O)n1`?
FBW7 act: inactive; MITF primary: 66.7; GPR151 ag: inactive; TEAD-YAP inh: inactive; MITF inh conf: inactive; AS interf ctr: inactive

How did CCn1nc(-c2cccc(Cl)c2)nc2c(=O)n(C)c(=O)nc1-2 do in these assays?
FBW7 act: inactive; MITF primary: inactive; GPR151 ag: inactive; TEAD-YAP inh: inactive

How did O=C1C2CCCN2C(=O)N1c1ccc(Br)cc1 (configuration not stated) do in these assays?
FBW7 act: inactive; MITF primary: 51; GPR151 ag: inactive; TEAD-YAP inh: inactive; MITF inh conf: inactive; AS interf ctr: inactive

How did COc1ccc(CN2CCN(CCOc3ccccc3)CC2)c(OC)c1OC do in these assays?
FBW7 act: inactive; MITF primary: 71.5; GPR151 ag: inactive; TEAD-YAP inh: inactive; MITF inh conf: inactive; AS interf ctr: inactive

What do the screens show for `COc1cc(/C=C2\N=C(c3ccc(F)cc3)OC2=O)ccc1OCc1ccccc1Cl`?
FBW7 act: inactive; MITF primary: 73; GPR151 ag: inactive; TEAD-YAP inh: inactive; MITF inh conf: inactive; AS interf ctr: inactive

Results for CCOc1ccc(NC(=O)C2CC(=O)N(CC)C(=Nc3ccc(OC)cc3)S2)cc1 (configuration not stated) ?
FBW7 act: inactive; MITF primary: inactive; GPR151 ag: inactive; TEAD-YAP inh: inactive

How did Cc1cc2c(cc1S(=O)(=O)Nc1ccccn1)OCCN2C do in these assays?
FBW7 act: inactive; MITF primary: inactive; GPR151 ag: inactive; TEAD-YAP inh: inactive
